Each structure is given as a SMILES string.

The target of this test is AMP-activated protein kinase, AMPK (Homo sapiens) (UniProt P54646+O43741+P54619+Q9UGJ0+Q9Y478+Q13131+Q9UGI9). The test is described as follows: AMP-dependent Kinase enzyme assay. An in vitro enzyme assay that detects ADP turnover that is directly proportional to AMPK activity. This uses naive AMPK that is activated during the assay with MK-8722. Format: functional. Further details: scale not given: direction of the effect not stated beside the values. To be noted: 30 µM.
For `CN(CCc1ccccc1)c1cnn(C)c(=O)c1Br`, the Percent Effect is 7.95%.
For `Cc1sc2ccccc2c1S(=O)(=O)NCCNC(=O)C(C)C`, the Percent Effect is -0.0872%.
Take `COCCCN1CC2(CCN(C(=O)c3ccc(=O)n(C)c3)CC2)CC1=O`: the Percent Effect worked out at 9.31%.
For `Cc1ccc(C(=O)N2[C@@H]3CC[C@H]2CN(C)C(=O)C3)c(=O)[nH]1`, the Percent Effect was found to be 8.78%.
In the case of `O=C(c1ccnc(-n2cnnc2)c1)N1CCCC2(CCOC2)C1` (stereo not given), the Percent Effect is -4.79%.
On to `Cc1nn(C)c(C)c1CCC(=O)NCC1(C(N)=O)CCOCC1`, for which the Percent Effect was 1.16%.
In the case of `N#CCCN(Cc1ccccn1)C(=O)c1cccc(CN2CCCC2)c1`, the Percent Effect came to 0.67%.
The value for `CCN1CCC(CC(=O)NCCc2nc(N)cc(O)n2)CC1` was 0.153%.
`Cc1noc(C)c1C(=O)N(C)C(C)c1cccnc1` (stereo not given): the Percent Effect was -4.48%.
With `O=C(NCc1ccnc(OCC2CC2)c1)C1Cc2ccccc2O1` (stereo not given), the Percent Effect is -4.29%.
For the compound `O=S(=O)(Cc1nc(C2CC2)no1)c1ccccc1F`, the Percent Effect amounted to 1.42%.
With `Cc1c(CN2CCc3[nH]cnc3C2C2CC2)[nH]c2ccc(F)cc12` (stereo not given) the figure was 3.62%; with `CCN(C)Cc1cccc(CNC(=O)NCCc2ccccn2)c1`, 3.33%; with `CC(C(=O)NCCc1ccc2c(c1)OCCO2)n1cncn1` (stereo not given), -6.97%.
For the compound `Cc1cccc(C)c1Nc1noc2c1CN(C(=O)c1cn(C)cn1)CC2`, the Percent Effect came to 17.2%.
As for `CN(C)CCN(C)C(=O)c1cn(CC2CCCCC2)nn1`, the Percent Effect was 10.7%.
Turning to `Cn1cc(S(=O)(=O)N(CC(F)(F)F)C2CC2)cc1C(N)=O`, the Percent Effect came out at 1.54%.
As to `CC(C)n1cnnc1CN(C)C(=O)c1cc(COc2ccccc2)[nH]n1`, the Percent Effect was 0%.
Regarding `CNc1cc2c(nn1)CCN(C(=O)c1ccccc1-n1cccn1)C2`, the Percent Effect was -15.3%.
Regarding `CC(C)N1CCC(NC(=O)c2cn(-c3ccc(F)cc3)nn2)C1` (stereo not given), the Percent Effect is -3.78%.

(Values after ChEMBL document CHEMBL3988442, “University of Dundee, Small-Polar-MMV Screening Library” (2021).)
